esBAF inh: blocks esBAF chromatin remodeling in mouse ES cells; Bmi1-luciferase knock-in reporter, 24 h; 100% = twice the neutral-well signal; 350,000 tested, 2% active; reporter increase, % at 12.5 µM; in the data active = activation above about 40%; inconclusive = no clear call, values can overlap the other calls;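 also: 0% = median of the plate's neutral control wells and 100% = double that signal; a rise in the Bmi1 reporter signal indicates esBAF inhibition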
Wnt act: Wnt/beta-catenin pathway activation. activation, % at 9.35 µM. AID 743398. 300,000 tested, 1.2% active. Wnt/beta-catenin reporter cell assay, activator, plate reader; in the data active = activation above about 30%, passing the limit was not always enough; inconclusive = no clear call, values can overlap the other calls;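 also: 0% = neutral control wells and 100% = positive control wells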
MITF TRPM1 HTS: activators of MITF-driven TRPM1 promoter activity in SK-MEL-5 cells; SK-MEL-5 TRPM1-promoter luciferase, 24 h; % of positive control, neutral wells = 0; activation, % at 12.5 µM; 300,000 tested, 0.75% active; AID 588334;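 active = mean activation of at least 80% with every replicate also reaching 80%; inconclusive = mean reaches 80% but some replicate falls short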;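 also: 0% = neutral control wells and 100% = parthenolide positive control wells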
HSF1 activator: increases HSF-1 driven luciferase reporter signal; NIH3T3-HGL HSF-1 luciferase reporter, MG132, 8 h; 100% = twice DMSO control signal; activation, % at 9 µM; 300,000 tested, 1.7% active;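 active = mean replicate activation of at least 50% with a set share of replicates each reaching 50%; inconclusive = only one of those two conditions met; inactive = mean below 50% and too few replicates reaching it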;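 also: 0% = median of the neutral control wells and 100% = twice that signal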
HSF1 inhib: HSF1 inhibition | 300,000 tested, 0.77% active | AID 2098 | activity change, negative = inhibition, % at 7.5 µM (by protocol) | NIH3T3-HGL HSE-luciferase, MG132-induced, luminescence 8 h; hits give low values;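 active = more than half of replicate wells show activity change below -50%, luminescence cut by over half; inconclusive = some wells, but at most half, below -50%; inactive = no replicate well below -50%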;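 also: luciferase reports HSF-1 transcriptional activity via heat shock element; 0% = median of DMSO wells and -100% = zero luminescence signal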
Starred values were filed as active, the others as inactive; ? = inconclusive; . = no result shown. Shown are actives, neighbours in structure and some others; about 3.9% of the full set was active somewhere.

SMILES	esBAF inh	Wnt act	MITF TRPM1 HTS	HSF1 activator	HSF1 inhib
O=C(Nc1ccc2ccccc2n1)c1ccccc1	0.5	18.0	29.3	36.6	25.6
CC(/C=N/NC(=O)c1cccs1)=C\c1ccco1	98.2*	38.9*	72.4	8.1	5.3
Cc1noc(C)c1NC(=O)N(C)C[C@H]1OCCCC[C@H](C)Oc2ccc(NS(=O)(=O)c3ccc(Cl)cc3)cc2C(=O)N([C@@H](C)CO)C[C@@H]1C	6.7	.	.	.	.
Cc1ccc(NC(=O)c2nc(S(=O)(=O)Cc3ccccc3)ncc2Cl)cc1	-17.1	-9.6	-94.7	-95.5	-94.6*
C[C@@H]1CN([C@H](C)CO)S(=O)(=O)c2ccc(C#CC3CC3)cc2O[C@@H]1CN(C)Cc1ccccn1	1.7	.	.	.	.
Cc1ccc(NC(=S)NNC(=S)Nc2cccc(C(F)(F)F)c2)cc1	.	39.8*	.	2.8	4.9
NNC(=O)c1nn(-c2ccccc2)cc1O	.	.	.	-55.9	-55.5*
Nc1ccc(C(=O)OCc2nc3ccccc3s2)cc1	.	3.9	10.1	29.3	4.5
S=C(Nc1ccc(Br)cc1Cl)N1CCCC1	?	12.6	84.1*	22.5	9.7
C[C@@H]1CN([C@@H](C)CO)S(=O)(=O)c2ccc(C#CC(C)(C)O)cc2O[C@H]1CN(C)Cc1ccncc1	3.3	.	.	.	.
C[C@H]1CCCCO[C@H](CN(C)Cc2ccncc2)[C@@H](C)CN([C@@H](C)CO)C(=O)c2cc(NC(=O)Nc3ccc4c(c3)OCO4)ccc2O1	1.6	.	.	.	.
Nc1nonc1-c1noc(COc2ccccc2Cl)n1	.	42.8*	113.4*	37.1	18.4
Clc1cccc(-c2ccc(-c3nc4ccccn4c3NCc3ccccc3)cc2)c1	49.7*	31.2*	18.6	.	.
O=c1sc2ccccc2n1CCOc1ccccc1	44.9*	15.3	64.8	46.8	34.9
O=C(NC1CCCCC1)c1cc(-c2ccc(Cl)cc2)on1	49.2*	9.5	67.4	20.5	9.3
Cc1ccc(C(=O)Cc2cc3ccccc3oc2=O)c(C)c1	.	0.2	34.2	85.5*	58.6
COc1cccc(-c2nc(-c3ccc(NC(=O)c4ccncc4)cc3)no2)c1	20.4	.	.	1.1	-1.7
O=[N+]([O-])c1ccc(NN=Cc2ccccc2O)nc1	-47.7	-7.9	2.8	.	.
CCCNC(=O)N(C)C[C@H]1Oc2ncc(C#C[C@H](C)O)cc2C(=O)N([C@@H](C)CO)C[C@@H]1C	0.7	.	.	.	.
C=CCc1ccc(OCc2ccc(C(=O)Nc3ccc(NC(C)=O)cc3)o2)c(OC)c1	46.8*	19.8	38.9	57.2*	27.1
Cc1cccc(Nc2nc(N)nc(CSc3nccn3C)n2)c1	53.0*	.	.	24.4	5.9
O=C(c1ccc(Cl)cc1)N1CCN(c2ccc(N3CCOCC3)nn2)CC1	5.7	-6.2	.	.	.
Cc1nn(CCOc2ccccc2)c(=O)n1-c1ccccc1	42.6*	27.4	22.3	20.6	12.0
O=C(Cc1cccs1)Nc1ccc(-c2nnc(-c3ccccc3)o2)cc1	28.9	.	-6.4	.	.
CCC1=CC(c2ccccc2)n2ncnc2N1 (stereo unspecified)	-1.2	-1.8	-1.8	-87.6	-84.4*
SMILES	esBAF inh	Wnt act	MITF TRPM1 HTS	HSF1 activator	HSF1 inhib
O=C(O)c1ccc(CN2C(=O)c3cccc4c([N+](=O)[O-])ccc(c34)C2=O)cc1	6.9	.	-7.2	-82.0	-83.5*
CC(=O)Oc1ccc(/C=C2/CCc3ccccc3C2=O)cc1	51.6*	12.7	75.1	18.9	-4.6
CCOC(=O)C(CC(=O)c1ccccc1)CC(=O)c1ccccc1	56.9*	6.0	86.8*	10.4	17.1
COc1ccc(NC(=O)N[C@H]2CC[C@@H](CCn3cc(C4(O)CCCC4)nn3)O[C@@H]2CO)cc1	-4.3	.	.	.	.
Nc1ccc2c(c1)OC1(CCCC1)O2	-54.3	-4.8	-60.8	-90.5	-89.2*
CCOC(=O)c1sc(NC(=O)c2ccc(S(=O)(=O)N(C)C)cc2)cc1C	-5.8	-14.1	.	1.8	1.9
CCCC(=O)Nc1ccc(Cl)c(NC(=O)c2ccc([N+](=O)[O-])cc2Cl)c1	.	.	2.4	-72.6	-63.7*
O=C(c1ccco1)N1N=C(c2cccs2)CC1c1ccco1 (stereo unspecified)	-5.6	-2.3	-1.2	64.5*	29.1
CC(=O)N1[C@@H]2c3ccc(-c4cccc(F)c4)c(=O)n3C[C@@H]2[C@@H](CO)[C@@H]1C(=O)NCC1CC1	2.8	.	.	.	.
C[C@H](CO)N1C[C@H](C)[C@H](CN(C)CC2CCCCC2)Oc2c(NS(=O)(=O)c3ccc(F)cc3)cccc2C1=O	-3.0	.	.	.	.
C[C@@H]1CN([C@@H](C)CO)C(=O)Cc2cc(NC(=O)Cn3cnnn3)ccc2O[C@@H]1CN(C)Cc1ccc(C(=O)O)cc1	-1.6	.	.	.	.
O=C(Nc1nnc(-c2ccccc2F)s1)C1CCCO1 (stereo unspecified)	.	51.2*	66.2	47.9	18.0
Cc1ccc(NC(=O)CN(C)S(=O)(=O)c2cccs2)cc1F	50.8*	.	45.4	14.2	6.2
CC1(C)C=C2C(=NN(c3ccccc3)C(N)=C2C#N)CO1	-3.1	-0.3	.	-78.1	-70.9*
Cc1ccc(SCCCn2cncn2)cc1	8.1	7.0	-1.6	-78.6	-70.5*
O=C(C[C@H]1C[C@@H]2c3cc(NC(=O)C4CCC4)ccc3O[C@@H]2[C@H](CO)O1)NCc1cccnc1	0.3	.	.	.	.
CC(Sc1ccsc1[N+](=O)[O-])C(=O)NCc1ccccc1 (stereo unspecified)	.	54.0*	.	-7.0	-2.6
O=C(Nc1ccc2c(c1)OCO2)N[C@@H]1CC[C@@H](CCNC(=O)C2CCC2)O[C@@H]1CO	-7.7	.	.	.	.
COc1ccc(S(=O)(=O)Nc2ccc3c(c2)C(=O)N([C@@H](C)CO)C[C@@H](C)[C@H](CN(C)C(=O)Nc2ccc(C(F)(F)F)cc2)OCCCC[C@H](C)O3)cc1	-4.5	.	.	.	.
COc1cccc(-c2nnc(SCc3nc4ccccc4[nH]3)n2N)c1	.	.	-2.6	71.5*	59.8
CN(C)S(=O)(=O)c1ccc(C(=O)NCCOc2ccc(F)cc2)cc1	60.8*	20.8	64.8	46.4	21.5
C[C@@H]1CN([C@@H](C)CO)C(=O)c2cc(C#Cc3ccncc3)cnc2O[C@H]1CN(C)Cc1ccncc1	3.5	.	.	.	.
COc1ccc2oc(=O)c(C(=O)N3CCN(c4ccccc4)CC3)cc2c1	21.3	1.6	15.1	81.5*	44.3
C[C@@H]1CN([C@H](C)CO)C(=O)c2cc(NC(=O)CCC(F)(F)F)ccc2O[C@@H](C)CCCCO[C@@H]1CN(C)C	2.0	.	.	.	.
Cn1cccc1C(=O)NC(=O)COC(=O)C12CC3CC(CC(O)(C3)C1)C2	.	.	11.9	-68.6	-60.9*
CC(C)NC(=O)N1[C@H](C(=O)N2CCC(Cc3ccccc3)CC2)[C@@H](CO)[C@@H]2Cn3c(cccc3=O)[C@@H]21	-11.2	.	.	.	.
O=C(Nc1cccc(Cl)c1)C1CCCN(S(=O)(=O)c2ccc(F)cc2)C1 (stereo unspecified)	2.1	.	-11.8	89.4*	43.7
